Data from PubChem BioAssay (NCI).
“And” between values parts separate entries of the source, which are not always exact repeats. Identical values can stand only once. The panel holds about 79,000 compounds, 15% with a hit somewhere; the sample as a whole holds those more often. The source made the active and inactive calls. Cut-off read from the data, not from the text of the source: active = growth inhibition above about 70%; inactive = the rest. Where a SMILES comes first, the peptide text is derived from it.

Columns and labels:
[1] = NCI Yeast Anticancer Drug Screen. Data for the rad50 strain (AID 155);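 note: 0% = growth of vehicle-only cultures of the same strain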; details: S. cerevisiae rad50 strain growth inhibition, active compounds read high; at 50.0 µM unless noted
Outline: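 Compounds were tested on a yeast strain with an engineered DNA damage repair alteration; the reported value is growth inhibition normalised to vehicle treatment.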

[2] = NCI Yeast Anticancer Drug Screen. Data for the mec2-1 strain (AID 157); details: S. cerevisiae mec2-1 strain, active compounds read high; at 50.0 µM unless noted
Outline: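 Using mec2-1 yeast: add compound, measure growth, express inhibition versus vehicle-treated cultures.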

[3] = NCI Yeast Anticancer Drug Screen. Data for the sgs1 mgt1 strain (AID 161);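 note: 0% = growth of cultures given vehicle only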; details: S. cerevisiae sgs1 mgt1 strain, active compounds read high; at 50.0 µM unless noted
Outline: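 Yeast cells carrying a defined DNA-repair defect were exposed to test compounds. Growth inhibition was measured relative to vehicle-treated controls.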

[4] = NCI Yeast Anticancer Drug Screen. Data for the cln2 rad14 strain (AID 165);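 note: 0% = growth equal to vehicle treated cultures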; details: S. cerevisiae cln2 rad14 strain, active compounds read high; at 50.0 µM unless noted
Outline: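 Yeast strain cln2 rad14, bearing defects in cell cycle control and DNA repair, serves as the test system; values reflect growth inhibition compared with vehicle.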

[5] = NCI Yeast Anticancer Drug Screen. Data for the bub3 strain (AID 167); details: S. cerevisiae bub3 mutant strain, active compounds read high; at 50.0 µM unless noted
Outline: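 Growth of a checkpoint-deficient yeast mutant is measured after compound exposure. Values represent inhibition relative to vehicle.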

[6] = NCI Yeast Anticancer Drug Screen. Data for the mlh1 rad18 strain (AID 175); details: S. cerevisiae mlh1 rad18 strain growth inhibition, active compounds read high; at 50.0 µM unless noted
Outline: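 Steps: expose repair-defective yeast to compound; measure growth; express inhibition against vehicle-treated controls.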

Measured: growth inhibition

O=C(CCCn1ccnc1[N+](=O)[O-])NCCn1cnc([N+](=O)[O-])n1
inactive: [1] 7% | [2] 17.2% | [3] -6.05% | [4] -6.2% | [5] -4.8% | [6] -16.1%

COC(OC)C(C)=O
inactive: [1] -13.1% | [2] -19.8% | [3] -18.9% | [4] -16.9% | [5] -15.5% | [6] 5.35%

O=C(O)c1nc(-c2ccccc2)ncc1-c1nnnn1-c1ccccc1
inactive: [1] -37.7% | [2] 3.75% | [3] -21.9% | [4] 4.7% | [5] -18.7% | [6] -7.1%

O=S(=O)(O)c1cc(S(=O)(=O)O)c2cc(O)ccc2c1
inactive: [1] 0.6% | [2] 3.35% | [3] 13.4% | [4] -18.6% | [5] 5.35% | [6] 28.4%

Cc1ccc2c(c1)C(C(=O)N[C@@H]1C(=O)N3[C@@H]1SC(C)(C)[C@@H]3C(=O)O)OCCC2 (some centres undefined)
inactive: [1] -5.1% | [2] -12.3% | [3] 16.2% | [4] 2.45% | [5] 0.65% | [6] -68.4%

O=C(O)CNC(=O)CNC(=O)CNC(=O)C(CSC(c1ccccc1)(c1ccccc1)c1ccccc1)NC(=O)OCc1ccccc1 (centres undefined)
inactive: [1] 20.4% | [2] 4.5% | [3] -13.7% | [4] 22.1% | [5] 10.7% | [6] 4.9%

CS(C)=C(C(=O)c1ccccc1)/C(=C/C(=O)c1ccccc1)c1ccccc1
active: [6] 79%
inactive: [1] 21.5% | [2] 26.2% | [3] 65% | [4] 36% | [5] 43.6%

C=CC(=O)OCCOCCCC
inactive: [1] 8.75% | [2] 5.4% | [3] -4.7% | [4] -21.9% | [5] -15.1% | [6] 4.85%

O=C(Nc1ccc([N+](=O)[O-])cc1C(=O)O)c1ccc([N+](=O)[O-])cc1
inactive: [1] 37.8% | [2] -3.6% | [3] 0.1% | [4] 18.5% | [5] -22.3% | [6] 2%

CC(O)(c1ccccc1)c1ccccc1
inactive: [1] -13.3% | [2] -1.75% | [3] -25.6% | [4] -16.8% | [5] -2.3% | [6] -33.3%

CN(C)CC=C(c1ccccc1)c1ccccc1
inactive: [1] -11.9% | [2] -16.4% | [3] -3.3% | [4] -4.05% | [5] -8.85% | [6] 6.6%

CCCC(=O)Nc1ccc(C2=NNC(=O)C3CC23)cc1 (centres undefined)
inactive: [1] 31.2% | [2] 26.6% | [3] 33.5% | [4] -20% | [5] 27.9% | [6] 36.5%

O=c1[nH]cc(Br)c(=O)[nH]1
inactive: [1] 28.8% | [2] 19.7% | [3] 13.7% | [4] 9.3% | [5] 21.9% | [6] 37%

Cc1cc(Cl)ccc1NC(=O)CC/C(CC(=O)C(C)C)=N\NC(=O)C[n+]1ccccc1
inactive: [1] -43.9% | [2] 3.45% | [3] -20.4% | [4] -15.2% | [5] -30.6% | [6] -32.8%

CC(C)[Si]1(C(C)C)OCC2OC(n3ccc(=O)[nH]c3=O)C([Se]c3ccccc3)C2O[Si](C(C)C)(C(C)C)O1 (centres undefined)
inactive: [1] 0% | [2] -22.1% | [3] -25.5% | [4] -17.2% | [5] -49.9% | [6] -61.9%

C=C(C)c1ccc(C(C)C)cc1
inactive: [1] -38.5% | [2] -40.1% | [3] -24.6% | [4] 4.55% | [5] -13.6% | [6] -3.25%

NC(=O)C1CCCN1C(=O)C(N)Cc1ccccc1 (stereo not drawn) (H-Phe-Pro-NH2; configuration not given here)
inactive: [1] -26.9% | [2] -44.1% | [3] -21.1% | [4] 5.7% | [5] 4.7% | [6] -9.05%

Cc1ccc(C2OC3=C(Nc4ccc([N+](=O)[O-])cc4N3)C2=O)cc1 (centres undefined)
inactive: [1] 10.1% | [2] 7.75% | [3] 8.65% | [4] 12.8% | [5] -4.35% | [6] 3.25%

NC(=O)C(NCc1ccccc1)c1ccccc1 (centres undefined)
inactive: [1] -2.65% | [2] 4.4% | [3] 1.6% | [4] 12.5% | [5] 2.6% | [6] 2.6%

COC(=O)C(C)(N=Cc1ccccc1)c1ccccc1 (centres undefined)
inactive: [1] -34.2% | [2] -30.9% | [3] 6.7% | [4] 17.4% | [5] -9.75% | [6] 0.6%

N#CC(c1ccccc1)c1ccc2ccccc2n1 (centres undefined)
inactive: [1] 23.6% | [2] 7.4% | [3] 10.8% | [4] 2.6% | [5] 33.5% | [6] -0.9%

O=c1[nH]nc(Cc2ccccc2)n1C1CCCC1
inactive: [1] -1.55% | [2] -5.3% | [3] -12.6% | [4] -17.8% | [5] -9.6% | [6] -1.05%

CCC(C)C(C#N)(CCN(CC)CC)c1ccccc1 (centres undefined)
inactive: [1] 15.2% | [2] 12.6% | [3] 28.4% | [4] 7.3% | [5] 32.9% | [6] 14.5%

CCc1cc(C(=O)OC/C(C)=N/O)c2ccccc2n1
inactive: [1] -18.8% | [2] -0.65% | [3] -10.1% | [4] -18.4% | [5] 30.4% | [6] -22.6%

NC1CCCC2CCC(N)C12 (centres undefined)
inactive: [1] 17.9% | [2] 15.6% | [3] 20.8% | [4] 24.6% | [5] 10.7% | [6] 20.2%

CCCN(CCC)CC(O)CNc1cc(OC)cc2cccnc12 (centres undefined)
inactive: [1] 9.75% | [2] -16.2% | [3] 6.7% | [4] -35.7% | [5] 19.9% | [6] 5.7%

CN(C)c1nc(N(C)C)nc(N(C)CN(C)c2ccc(Cl)cc2)n1
inactive: [1] -11.3% | [2] -23.3% | [3] -26.8% | [4] -11.3% | [5] -49% | [6] -16.4%

CC(=O)Nc1ccc(S(=O)(=O)O)c(OC(C)=O)c1
inactive: [1] 20.8% | [2] -7.2% | [3] 9.85% | [4] -11.8% | [5] 7.35% | [6] 19.1%

CCC1(C)OCCO1
inactive: [1] 0.5% | [2] -13.5% | [3] -12.1% | [4] -29.9% | [5] 1.05% | [6] 2.2%

O=C(c1ccc(-c2ccccc2)cc1)C(O)c1ccc(-c2ccccc2)cc1 (centres undefined)
inactive: [1] 7.55% | [2] 0.4% | [3] 2.65% | [4] -5.35% | [5] 1.2% | [6] 4.65%

Clc1ccc2c(c1)C(=P(c1ccccc1)(c1ccccc1)c1ccccc1)c1cc(Cl)cc(Cl)c1-2
active: [1] 83.7%
inactive: [2] 52.6% | [3] 66.8% | [4] 50.6% | [5] 39.3% | [6] 64.6%

NC1CCC(C(=O)O)CC1 (centres undefined)
inactive: [1] -3% and -3.15% | [2] 0.95% and 15.9% | [3] -3.5% and 4.4% | [4] -52% and 57% | [5] 6.15% and 61.3% | [6] -7.65% and 28.4%

CS(=O)(=O)OCC(Br)C(Br)COS(C)(=O)=O (centres undefined)
inactive: [1] 2.8% | [2] 5.2% | [3] 7.7% | [4] 26.4% | [5] -5.3% | [6] 10.2%

COC1OC(C)C(OC(=O)c2ccccc2)C(OC(=O)c2ccccc2)C1OC(=O)c1ccccc1 (centres undefined)
inactive: [1] 16.2% | [2] -3.45% | [3] 3.75% | [4] -23.6% | [5] 1.95% | [6] 12.7%

CC(O)C1(O)CCCCC1 (centres undefined)
inactive: [1] -11.8% | [2] -1.95% | [3] -2.05% | [4] -29.6% | [5] -13.2% | [6] -14.8%

COC(=O)C1(C(C)C(=O)c2ccccc2)NC(=S)NC(=O)C1C#N (centres undefined)
inactive: [1] -6.1% | [2] -16.7% | [3] -35.2% | [4] -11.8% | [5] -14.4% | [6] -25.8%

O=C(c1ccccc1)c1ccc2c(c1)N=C(c1ccc(Cl)c(Cl)c1)CC(c1ccc3ccccc3c1)N2 (centres undefined)
inactive: [1] 22.2% | [2] 15.4% | [3] -7% | [4] -33.5% | [5] -3.6% | [6] 16.6%

COc1ccccc1/C=C\C#N
inactive: [1] -9.2% | [2] -6.1% | [3] -6.45% | [4] -28% | [5] -29.2% | [6] -13.4%

CCCCCCCCCCCCSC(=S)c1c(C)[nH]n(CCCCCCCCCCCC)c1=O
inactive: [1] 39.9% | [2] 25.9% | [3] 42.3% | [4] 26.2% | [5] 21.9% | [6] 12.8%
